# Experimental data reported in PubChem BioAssay (EPA / NIEHS).
# “And” between values parts separate entries of the source, which are not always exact repeats. Equal values may be shown once. Results filed as inconclusive are left out. The source made the active and inactive calls. Rule for the calls: active = hit-call score of the fitted dose curve at least 0.9, where 1 is the maximum; inconclusive = response in the unintended direction; inactive = score below 0.9.
# Columns and labels:
# [1] = target: human CYP1A2, CYP1A2 (gene 1544) (UniProt P05177); assay: NVS_ADME_hCYP1A2: NovaScreen (NVS) CYP450-related Enzyme Activity (ADME) Assay for human CYP1A2 (AID 2283102);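 for AC50: potency for inhibition since loss of fluorescence marks reduced CYP1A2 activity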
# Chain of human CYP1A2, CYP1A2 (gene 1544) (P05177 whole entry, looked up): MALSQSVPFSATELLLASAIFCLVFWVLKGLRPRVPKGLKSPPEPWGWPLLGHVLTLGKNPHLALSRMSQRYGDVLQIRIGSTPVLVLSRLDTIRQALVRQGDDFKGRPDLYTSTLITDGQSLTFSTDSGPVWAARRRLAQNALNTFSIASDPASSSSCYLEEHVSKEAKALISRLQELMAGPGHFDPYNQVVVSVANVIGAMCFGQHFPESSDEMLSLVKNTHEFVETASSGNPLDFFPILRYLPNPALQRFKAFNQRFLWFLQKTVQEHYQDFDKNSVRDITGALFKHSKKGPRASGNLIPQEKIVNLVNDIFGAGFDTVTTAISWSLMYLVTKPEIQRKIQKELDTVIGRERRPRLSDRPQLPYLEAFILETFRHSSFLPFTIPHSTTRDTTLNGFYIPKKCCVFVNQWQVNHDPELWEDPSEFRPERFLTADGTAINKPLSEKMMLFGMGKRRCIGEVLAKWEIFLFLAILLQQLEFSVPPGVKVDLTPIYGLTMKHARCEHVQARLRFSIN
# Procedure, shortened: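 Inhibition scored as decrease in fluorescent product versus acetonitrile negative control. Enzyme: insect-cell recombinant human CYP1A2, substrate-specific, cell-free. Reading at 0.5 h; 10 uM duplicate initial screen with positive and negative controls on every plate.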
# [2] = target: human CYP2C9, CYP2C9 (gene 1559) (UniProt P11712); assay: NVS_ADME_hCYP2C9: NovaScreen (NVS) CYP450-related Enzyme Activity (ADME) Assay for human CYP2C9 (AID 2283108)
# Chain of human CYP2C9, CYP2C9 (gene 1559) (P11712 whole entry, looked up): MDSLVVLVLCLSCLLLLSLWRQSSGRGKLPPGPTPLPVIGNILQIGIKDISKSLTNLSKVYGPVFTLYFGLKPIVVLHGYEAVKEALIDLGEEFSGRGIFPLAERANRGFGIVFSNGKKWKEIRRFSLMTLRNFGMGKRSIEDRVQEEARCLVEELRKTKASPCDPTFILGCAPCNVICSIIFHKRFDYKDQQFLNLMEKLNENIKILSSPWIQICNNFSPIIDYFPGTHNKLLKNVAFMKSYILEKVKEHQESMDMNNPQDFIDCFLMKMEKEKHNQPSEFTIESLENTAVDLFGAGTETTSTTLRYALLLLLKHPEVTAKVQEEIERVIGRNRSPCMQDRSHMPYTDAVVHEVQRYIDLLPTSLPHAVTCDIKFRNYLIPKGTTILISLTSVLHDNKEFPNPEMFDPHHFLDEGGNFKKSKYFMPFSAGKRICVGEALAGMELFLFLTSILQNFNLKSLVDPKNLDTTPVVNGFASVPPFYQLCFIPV
# Procedure, shortened: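 Recombinant human CYP2C9 expressed in SF9 cells, fluorogenic substrate, fluorescence read 0.75 h after dosing. Chemicals first run in duplicate at 10 uM, with actives followed in concentration series; loss of signal versus acetonitrile baseline.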
# [3] = target: Cytochrome P450 3A4 (Homo sapiens) (UniProt P08684); assay: NVS_ADME_hCYP3A4: NovaScreen (NVS) CYP450-related Enzyme Activity (ADME) Assay for human CYP3A4 (AID 2283110)
# Chain of Cytochrome P450 3A4 (Homo sapiens) (P08684 whole entry, looked up): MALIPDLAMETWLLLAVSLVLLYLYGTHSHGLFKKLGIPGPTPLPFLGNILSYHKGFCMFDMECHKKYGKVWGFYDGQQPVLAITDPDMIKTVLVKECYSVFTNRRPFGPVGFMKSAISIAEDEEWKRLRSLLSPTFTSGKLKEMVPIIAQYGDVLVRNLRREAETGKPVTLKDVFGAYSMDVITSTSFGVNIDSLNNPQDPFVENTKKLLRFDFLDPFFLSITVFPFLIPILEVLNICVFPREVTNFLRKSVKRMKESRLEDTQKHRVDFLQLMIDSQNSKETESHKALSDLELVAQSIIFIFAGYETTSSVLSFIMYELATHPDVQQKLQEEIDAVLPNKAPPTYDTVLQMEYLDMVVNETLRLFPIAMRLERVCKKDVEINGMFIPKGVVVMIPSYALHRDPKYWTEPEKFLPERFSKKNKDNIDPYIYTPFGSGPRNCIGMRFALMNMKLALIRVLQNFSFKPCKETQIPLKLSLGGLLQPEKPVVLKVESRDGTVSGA
# Procedure, shortened: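 Recombinant CYP3A4 from insect cells, fluorescence enzyme read-out, 0.33 h after chemical addition. Acetonitrile = negative control/baseline. Primary HTS: 10 uM in duplicate; actives re-tested in concentration series.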
# [4] = target: Cytochrome P450 2C19 (Homo sapiens) (UniProt P33261); assay: NVS_ADME_hCYP2C19: NovaScreen (NVS) CYP450-related Enzyme Activity (ADME) Assay for human CYP2C19 (AID 2283113);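 for AC50: potency for inhibition seen as loss of fluorescent signal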
# Procedure, shortened: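 Biochemical CYP2C19 inhibition screen: insect-cell recombinant protein plus fluorescent substrate, 1 h, fluorescence intensity. Acetonitrile defined baseline activity. Single 10 uM concentration in duplicate, with concentration-response follow-up for actives.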
# [5] = target: human Beta-secretase (BACE), BACE1 (gene 23621) (UniProt P56817); assay: NVS_ENZ_hBACE: NovaScreen (NVS) Enzymatic Assay for human Beta-secretase (BACE) (AID 2283140);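 note: hits are inhibitors that reduce fluorescent substrate signal versus DMSO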
# Chain of human Beta-secretase (BACE), BACE1 (gene 23621) (P56817 whole entry, looked up): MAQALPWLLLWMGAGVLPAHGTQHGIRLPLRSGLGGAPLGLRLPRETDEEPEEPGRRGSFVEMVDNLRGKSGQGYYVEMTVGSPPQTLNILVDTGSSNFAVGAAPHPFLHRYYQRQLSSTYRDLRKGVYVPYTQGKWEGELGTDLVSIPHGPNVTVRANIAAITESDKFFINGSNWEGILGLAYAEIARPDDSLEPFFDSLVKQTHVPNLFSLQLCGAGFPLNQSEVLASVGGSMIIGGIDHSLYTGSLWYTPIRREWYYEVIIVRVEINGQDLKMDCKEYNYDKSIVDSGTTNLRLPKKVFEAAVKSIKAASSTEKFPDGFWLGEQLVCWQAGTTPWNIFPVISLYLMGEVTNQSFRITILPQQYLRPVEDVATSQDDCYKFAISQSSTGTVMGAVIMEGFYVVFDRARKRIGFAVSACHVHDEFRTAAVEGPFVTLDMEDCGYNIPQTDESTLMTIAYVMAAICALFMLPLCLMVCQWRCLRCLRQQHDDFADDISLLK
# Procedure, shortened: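 Enzyme activity of SF9-produced BACE1 is measured cell-free by fluorescence, 1 hour post dosing, normalised to DMSO. Screening used 25 uM in duplicate, with concentration-response follow-up for actives.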
# [6] = target: human AKT serine/threonine Kinase 2 (AKT2), AKT2 (gene 208) (UniProt P31751); assay: NVS_ENZ_hAKT2: NovaScreen (NVS) Enzymatic Assay for human AKT serine/threonine Kinase 2 (AKT2) (AID 2283141)
# Chain of human AKT serine/threonine Kinase 2 (AKT2), AKT2 (gene 208) (P31751 whole entry, looked up): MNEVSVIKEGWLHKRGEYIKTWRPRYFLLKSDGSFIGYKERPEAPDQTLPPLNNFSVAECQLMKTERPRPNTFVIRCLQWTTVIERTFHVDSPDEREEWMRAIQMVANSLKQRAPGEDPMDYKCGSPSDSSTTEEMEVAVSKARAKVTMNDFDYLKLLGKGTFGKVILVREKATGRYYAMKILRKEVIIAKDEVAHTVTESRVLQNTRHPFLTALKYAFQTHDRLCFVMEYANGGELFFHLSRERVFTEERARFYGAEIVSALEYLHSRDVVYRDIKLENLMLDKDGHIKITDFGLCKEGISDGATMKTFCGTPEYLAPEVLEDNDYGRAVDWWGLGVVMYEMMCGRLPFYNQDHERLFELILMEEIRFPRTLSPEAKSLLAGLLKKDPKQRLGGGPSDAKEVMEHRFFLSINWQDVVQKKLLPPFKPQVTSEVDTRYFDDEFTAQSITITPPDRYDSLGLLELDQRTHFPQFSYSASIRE
# Procedure, shortened: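 Cell-free fluorescence/electrophoretic mobility shift readout of recombinant human AKT2 activity, 1 h after chemical dosing. Duplicate primary screen at 25 uM, then singleton concentration-response up to 50 uM; loss of signal versus DMSO baseline.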
# [7] = target: human CYP2D6, CYP2D6 (gene 1565) (UniProt P10635); assay: NVS_ADME_hCYP2D6: NovaScreen (NVS) CYP450-related Enzyme Activity (ADME) Assay for human CYP2D6 (AID 2283107)
# Chain of human CYP2D6, CYP2D6 (gene 1565) (P10635 whole entry, looked up): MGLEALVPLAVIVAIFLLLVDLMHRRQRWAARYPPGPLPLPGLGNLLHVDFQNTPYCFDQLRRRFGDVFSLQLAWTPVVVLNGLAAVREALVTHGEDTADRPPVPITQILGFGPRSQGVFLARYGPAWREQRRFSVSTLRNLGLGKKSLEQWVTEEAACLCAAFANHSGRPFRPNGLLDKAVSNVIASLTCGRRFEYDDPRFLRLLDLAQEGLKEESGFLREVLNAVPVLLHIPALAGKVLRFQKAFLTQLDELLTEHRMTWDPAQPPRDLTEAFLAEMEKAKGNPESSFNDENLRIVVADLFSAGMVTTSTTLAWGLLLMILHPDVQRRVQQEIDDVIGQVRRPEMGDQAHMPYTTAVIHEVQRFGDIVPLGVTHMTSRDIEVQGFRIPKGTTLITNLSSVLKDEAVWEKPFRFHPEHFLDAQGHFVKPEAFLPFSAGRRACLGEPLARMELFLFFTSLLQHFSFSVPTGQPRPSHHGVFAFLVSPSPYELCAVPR
# Procedure, shortened: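 Biochemical fluorescence assay, insect-cell-derived enzyme. Read at 1 h; inhibition taken from loss of signal against acetonitrile. Screened at 10 uM in duplicate, with concentration series for actives.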
# [8] = target: rat CYP2A2, Cyp2a2 (gene 24895) (UniProt P15149); assay: NVS_ADME_rCYP2A2: NovaScreen (NVS) CYP450-related Enzyme Activity (ADME) Assay for rat CYP2A2 (AID 2283116)
# Procedure, shortened: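 Compounds first tested in duplicate at 10 uM, then in singleton concentration series up to 20 uM when over threshold. Activity of the recombinant enzyme read by fluorescence at 0.2 h, normalised to acetonitrile vehicle.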
# [9] = target: human Caspase 8 (CASP8), CASP8 (gene 841) (UniProt Q14790); assay: NVS_ENZ_hCASP8: NovaScreen (NVS) Enzymatic Assay for human Caspase 8 (CASP8) (AID 2283146)
# Chain of human Caspase 8 (CASP8), CASP8 (gene 841) (Q14790 whole entry, looked up): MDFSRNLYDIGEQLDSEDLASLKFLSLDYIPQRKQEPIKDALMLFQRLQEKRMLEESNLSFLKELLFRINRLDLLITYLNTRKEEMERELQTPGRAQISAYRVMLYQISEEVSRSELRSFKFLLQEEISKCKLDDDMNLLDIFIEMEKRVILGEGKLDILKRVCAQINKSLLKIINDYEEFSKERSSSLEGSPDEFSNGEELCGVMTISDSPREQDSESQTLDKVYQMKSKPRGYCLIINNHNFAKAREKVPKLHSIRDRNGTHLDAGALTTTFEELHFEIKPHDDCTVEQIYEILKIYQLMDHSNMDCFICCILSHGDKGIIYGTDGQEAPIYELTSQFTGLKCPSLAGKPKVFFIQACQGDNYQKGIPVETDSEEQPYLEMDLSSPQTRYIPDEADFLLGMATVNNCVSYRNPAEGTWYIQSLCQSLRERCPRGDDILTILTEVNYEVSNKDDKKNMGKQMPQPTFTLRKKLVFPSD
# Procedure, shortened: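 The primary screen tested compounds in duplicate at a single 25 uM concentration, with actives followed up in concentration series. Activity of recombinant (E. coli) protease was measured by fluorescence 1 h post-dose, as signal loss against DMSO.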
# [10] = target: human Caspase 4 (CASP4), CASP4 (gene 837) (UniProt P49662); assay: NVS_ENZ_hCASP4: NovaScreen (NVS) Enzymatic Assay for human Caspase 4 (CASP4) (AID 2283143)
# Chain of human Caspase 4 (CASP4), CASP4 (gene 837) (P49662 whole entry, looked up): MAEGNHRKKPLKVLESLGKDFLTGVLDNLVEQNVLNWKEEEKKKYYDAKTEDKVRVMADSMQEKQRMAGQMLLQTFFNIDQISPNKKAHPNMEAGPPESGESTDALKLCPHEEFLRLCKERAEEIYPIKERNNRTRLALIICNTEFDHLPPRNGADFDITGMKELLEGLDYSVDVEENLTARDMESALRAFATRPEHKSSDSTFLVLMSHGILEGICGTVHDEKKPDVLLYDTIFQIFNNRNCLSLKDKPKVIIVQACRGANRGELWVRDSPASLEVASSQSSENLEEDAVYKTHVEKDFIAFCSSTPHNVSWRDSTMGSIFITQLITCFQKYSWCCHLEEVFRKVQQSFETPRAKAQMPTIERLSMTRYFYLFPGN
# Procedure, shortened: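 Compounds were first tested in duplicate at 25 uM, and hits were titrated singly to a 50 uM maximum. Recombinant protease from E. coli was read by fluorescence 2 h post-dose, and activity loss was fitted against the DMSO baseline.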
# [11] = target: human Caspase 5 (CASP5), CASP5 (gene 838) (UniProt P51878); assay: NVS_ENZ_hCASP5: NovaScreen (NVS) Enzymatic Assay for human Caspase 5 (CASP5) (AID 2283137)
# Chain of human Caspase 5 (CASP5), CASP5 (gene 838) (P51878 whole entry, looked up): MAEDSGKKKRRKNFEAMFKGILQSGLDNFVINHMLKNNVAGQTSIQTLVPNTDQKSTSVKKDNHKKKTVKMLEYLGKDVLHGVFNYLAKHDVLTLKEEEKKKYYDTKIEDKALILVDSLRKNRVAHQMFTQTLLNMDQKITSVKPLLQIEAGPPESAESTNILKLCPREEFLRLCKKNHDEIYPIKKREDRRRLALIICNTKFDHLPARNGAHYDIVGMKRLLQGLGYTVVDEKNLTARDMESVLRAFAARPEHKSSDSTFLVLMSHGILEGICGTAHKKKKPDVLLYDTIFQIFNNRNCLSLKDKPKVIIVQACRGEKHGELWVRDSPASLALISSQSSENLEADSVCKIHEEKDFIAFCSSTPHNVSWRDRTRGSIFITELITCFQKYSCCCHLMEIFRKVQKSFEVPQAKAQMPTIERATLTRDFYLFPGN
# Procedure, shortened: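 Caspase 5 enzyme activity, detected as fluorescence signal loss, is measured in a biochemical format using E. coli-expressed protein. Reading occurs 2 hours post-dosing. Screening runs at 25 uM, with confirmed actives titrated to 50 uM maximum.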
# [12] = target: human AKT serine/threonine Kinase 1 (AKT1), AKT1 (gene 207) (UniProt P31749); assay: NVS_ENZ_hAKT1: NovaScreen (NVS) Enzymatic Assay for human AKT serine/threonine Kinase 1 (AKT1) (AID 2283138)
# Chain of human AKT serine/threonine Kinase 1 (AKT1), AKT1 (gene 207) (P31749 whole entry, looked up): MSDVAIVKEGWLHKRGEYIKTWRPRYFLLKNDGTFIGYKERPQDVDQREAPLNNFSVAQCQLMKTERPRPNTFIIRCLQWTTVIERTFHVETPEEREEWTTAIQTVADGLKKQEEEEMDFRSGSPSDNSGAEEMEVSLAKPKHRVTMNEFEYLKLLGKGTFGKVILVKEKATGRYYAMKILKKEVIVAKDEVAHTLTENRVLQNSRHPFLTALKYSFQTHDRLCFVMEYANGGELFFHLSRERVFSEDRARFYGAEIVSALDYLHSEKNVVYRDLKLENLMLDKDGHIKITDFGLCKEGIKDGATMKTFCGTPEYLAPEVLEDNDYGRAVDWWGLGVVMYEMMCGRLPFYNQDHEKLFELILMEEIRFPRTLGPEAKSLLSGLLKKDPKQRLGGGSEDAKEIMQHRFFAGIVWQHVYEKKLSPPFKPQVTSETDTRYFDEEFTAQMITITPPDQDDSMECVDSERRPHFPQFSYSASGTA
# Procedure, shortened: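 A biochemical assay with recombinant enzyme and specific substrate, read by fluorescence intensity with mobility-shift separation 1 hour after dosing. Actives from 25 uM duplicate screening were titrated up to 50 uM against DMSO baseline.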
structure (smiles),measurement,setting,value
CCOC(=O)O[C@H](C)OC(=O)c1ccc2c(c1)cc(C(=O)NC1CCN(C(C)C)CC1)n2Cc1cc(-c2ccc(Cl)s2)on1,AC50,[1],13.7 µM (active)
same,AC50,[2],15.4 µM (active)
same,AC50,[3],9.45 µM (active)
same,AC50,[4],5.54 µM (active)
same,AC50,[5],0.447 µM (active)
same,AC50,[6],23.6 µM (active)
CN(C)C(=O)C1(N2CCCCC2)CCN(CC[C@@]2(c3ccc(Cl)c(Cl)c3)CN(C(=O)c3ccccc3)CCO2)CC1,AC50,[7],4.97 µM (active)
same,AC50,[2],1.17 µM (active)
same,AC50,[3],0.586 µM (active)
same,AC50,[4],0.393 µM (active)
same,outcome,[5],inactive
CCCCOC(=O)CC(CC(=O)OCCCC)(OC(C)=O)C(=O)OCCCC,outcome,[2],inactive
same,AC50,[4],3.7 µM (active) and 9.42 µM (active)
same,outcome,[8],inactive
Cc1c2ccccc2c(C)c2c1ccc1ccccc12,AC50,[1],4.33 µM (active)
same,AC50,[4],7.17 µM (active)
Clc1ccccc1C(c1ccccc1)(c1ccccc1)n1ccnc1,outcome,[1],inactive
same,AC50,[7],3.72 µM (active)
same,AC50,[2],0.585 µM (active)
same,AC50,[4],1.1 µM (active)
COc1cccc([C@H](O)C2CCN(CCc3ccc(F)cc3)CC2)c1OC,AC50,[7],5.29 µM (active)
CCCCCCCCCCCC[N+](C)(C)C,AC50,[7],7.58 µM (active)
same,outcome,[9],inactive
CCN(CC)C(=O)c1cc(S(=O)(=O)Cc2ccccc2)c(N2CCC(c3ccccc3)CC2)cc1N(CC)CCN(C)C,AC50,[7],5.11 µM (active)
same,AC50,[2],12.5 µM (active)
same,AC50,[3],4.11 µM (active)
same,AC50,[4],3.48 µM (active)
same,outcome,[10],inactive
CCCCCCCCOC(=O)c1cc(O)c(O)c(O)c1,AC50,[1],4.26 µM (active)
same,AC50,[7],10.1 µM (active)
same,AC50,[2],7.75 µM (active)
same,AC50,[3],15.4 µM (active)
same,AC50,[4],5.4 µM (active)
same,AC50,[11],25.4 µM (active)
same,outcome,[12],inactive
same,outcome,[6],inactive
same,outcome,[10],inactive
COc1ccc2cc(S(=O)(=O)N[C@H](CC(=O)N[C@H](Cc3ccc(CN4[C@H](C)CCC[C@@H]4C)cc3)C(=O)N(C)C(C)C)c3ccc4c(c3)OCO4)ccc2c1,AC50,[7],0.305 µM (active)
same,AC50,[3],0.861 µM (active)
same,AC50,[4],5.3 µM (active)
same,outcome,[5],inactive
O=C1c2ccccc2C(=O)N1CCc1noc(-c2ccc(CN3CCCCCC3)s2)n1,AC50,[7],6.57 µM (active)
same,AC50,[2],5.62 µM (active)
same,outcome,[3],inactive
same,AC50,[4],1.13 µM (active)
NCc1cccc(C2CCN(C(=O)c3ccc(C#Cc4ccccc4F)o3)CC2)c1,AC50,[1],6.43 µM (active)
same,AC50,[7],6.76 µM (active)
same,AC50,[2],0.112 µM (active)
same,AC50,[3],10 µM (active)
same,AC50,[4],0.23 µM (active)
same,AC50,[5],41.8 µM (active)
OC12N=C(c3ccccc3)SC1Cc1cc(Cl)ccc12 (stereo unspecified),AC50,[1],0.814 µM (active)
same,AC50,[4],0.245 µM (active)
CC(C)(c1cc(Br)c(O)c(Br)c1)c1cc(Br)c(O)c(Br)c1,AC50,[2],2.93 µM (active)
Cc1occc1C(=O)Nc1ccc(C(=O)N2CCC(F)(F)/C(=C\C(=O)N3CCC(N4CCCCC4)CC3)c3ccccc32)cc1,AC50,[7],1.77 µM (active)
same,outcome,[3],inactive
CC1(C)NC(=O)N(c2ccc([N+](=O)[O-])c(C(F)(F)F)c2)C1=O,AC50,[1],5.28 µM (active)
same,AC50,[4],2.81 µM (active)
CCCCOC(=O)c1ccc(O)cc1,AC50,[1],2.4 µM (active)
same,AC50,[7],4.89 µM (active)
same,AC50,[2],7.15 µM (active)
same,AC50,[4],7.75 µM (active)
same,outcome,[5],inactive
CCCOC(=O)c1cc(O)c(O)c(O)c1,outcome,[2],inactive
same,outcome,[3],inactive
same,outcome,[4],inactive
